Compound activity from PubChem BioAssay.
GLP1R ag: GLP-1 receptor (human) agonism; actives 0.007% (n = 380,000); Potency, µM (series often up to 45.6 µM), for the others: top-dose activation, most hits filed as activators; AID 624172; P43220; HEK293 GLP-1R CRE-luciferase, luminescence, 4-6 h; cells express a hypersensitive GLP-1R form; further: % of control where 0% means no effect
Target sequence (P43220 whole entry, looked up): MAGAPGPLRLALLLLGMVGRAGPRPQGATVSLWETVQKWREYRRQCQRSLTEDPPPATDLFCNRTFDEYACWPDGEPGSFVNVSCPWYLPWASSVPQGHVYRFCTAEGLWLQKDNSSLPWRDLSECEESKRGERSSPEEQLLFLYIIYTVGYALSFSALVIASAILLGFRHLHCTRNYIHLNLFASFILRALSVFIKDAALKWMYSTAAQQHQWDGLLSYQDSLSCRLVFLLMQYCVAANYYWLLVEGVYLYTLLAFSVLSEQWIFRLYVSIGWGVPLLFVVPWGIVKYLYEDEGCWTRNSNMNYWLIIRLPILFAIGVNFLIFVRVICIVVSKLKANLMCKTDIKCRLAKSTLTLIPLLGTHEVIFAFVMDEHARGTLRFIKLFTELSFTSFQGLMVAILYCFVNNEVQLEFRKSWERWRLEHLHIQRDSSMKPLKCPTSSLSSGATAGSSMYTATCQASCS
GLP-1R inv ag: inverse agonists of human GLP-1 receptor | AID 624417 | actives 1.6% (n = 410,000) | P43220 | HEK293 GLP-1R CRE-luciferase, luminescence, 24 h; GLP-1R form is constitutively active | Potency, µM (series often up to 38.3 µM), for inactives: at the top dose activity change, negative = inhibition, actives largely listed as inhibitors; further: on the % scale 0 is the no-effect control and ±100 the full control effect; nearly all actives have a fitted effect of over 55% in size
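Inverse agonists were sought by their lowering of basal cAMP reporter luciferase output in HEK293 cells stably carrying constitutively active human GLP-1R, after 24 h compound treatment.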
GLP1R cytotox: cytotoxic in the GLP-1 receptor inverse agonist counter-screen; HEK293 cAMP-luciferase reporter cells, luminescence, 24 h; Potency, µM (highest dose often 38.3 µM), for inactives: at the highest dose activity change, negative = inhibition, actives largely listed as inhibitors; actives 0.13% (n = 410,000);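 further: loss of luciferase light is scored as toxicity; on the % scale 0 is the no-effect control and ±100 the full control effect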
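Here, cytotoxicity is scored as loss of luminescence. The MLSMR collection was tested on cells seeded in medium containing 10% Nu serum, with a 24 hr compound exposure preceded by 12 hours of culture.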
Active calls of the source: *; ? = inconclusive; · = no result given. An excerpt weighted towards active compounds, which were near 1.7% of everything screened. The call rests on the fitted dose curve; in most records, active means well fitted curve in the direction sought with a large enough effect; inconclusive means small, poorly fitted or top-dose-only effect, or another doubt; inactive means no such curve, though single readings can be large; an effect the other way counts as inactive or inconclusive. Potency means the concentration at half of the fitted maximal effect.

SMILES | GLP1R ag | GLP-1R inv ag | GLP1R cytotox
NC(=O)N/N=C/c1ccc2cccc(OCc3ccccc3)c2n1 | 19% | 49% | 2%
N#Cc1ccc(C#Cc2ccc3oc4ccccc4c(=O)c3c2)cc1 | -4% | 5% | 6%
CCc1nn2c(=O)cc(COC(=O)c3ccc(NC(=O)c4cccs4)cc3)nc2s1 | · | 9% | 3%
CC(C)(C)NC(=O)C(c1ccccc1)n1c(=O)c(-c2ccccc2)nc2ccccc21 (stereo not drawn) | · | 11µM* | -2%
O=C(O)CCC(=O)NCCn1c(-c2ccccc2)csc1=Nc1ccccc1 | 6% | 0% | 8%
CN(C(=O)COC(=O)c1ccc(Cl)s1)C1(C#N)CCCCC1 | 9% | -18% | -5%
CCOc1ccc(CCN2C(=S)N([C@@H](CC(C)C)CN3CCC[C@@H]3CN3C(=S)NC[C@@H]3CC(C)C)C[C@@H]2Cc2ccc(O)cc2)cc1 | 2% | ? | -21%
CN(C1CCCCC1)S(=O)(=O)c1ccc(NC(=O)c2ccc(Br)o2)cc1 | 1% | 7.1µM* | -6%
CC(N)c1csc(Nc2cc(Oc3ccccc3)ncn2)n1 (stereo not drawn) | -5% | ? | -10%
CC1=CC(C)(C)N2C(=O)C3(N=C(N)NC(Nc4ccccc4)=N3)c3cc(C)cc1c32 (stereo not drawn) | 0% | 3.5µM* | ?
Cc1c(C(=O)N2CCN(C(c3ccccc3)c3ccccc3)CC2)oc2ccccc12 | -7% | 4.5µM* | 19%
O=C(Nc1cccc(C(=O)O)c1)Nc1cccc2ccccc12 | 0% | -17% | 4%
O=C(NCCCN1CCOCC1)c1ccc2c(=O)n(Cc3ccc(Cl)cc3)c(=S)[nH]c2c1 | 0% | 2µM* | 16%
CCc1cc2c(COC(=O)c3cc(S(=O)(=O)N4CCOCC4)ccc3F)cc(=O)oc2cc1O | 29% | -17% | 195%
CCOC(=O)C1=C(N)Oc2ccc3ccccc3c2C1c1ccc(O)cc1 (stereo not drawn) | -1% | ? | 15%
CN(C)CC/C=C1/c2ccccc2Sc2c(O)cc(Cl)cc21 | -8% | ? | ?
CCOC(=O)Cn1c(=O)n(-c2ccccc2OC)c2nc(-c3ccc(C(C)C)cc3)nc(C(N)=O)c21 | 6% | -42% | -6%
Cc1ccc([C@@H]2CC=C(C(=O)O)[C@H](c3ccc(Cl)cc3)N2S(=O)(=O)c2ccccc2C)cc1 | -3% | 8.9µM* | -18%
COc1ccc2c(c1)c1c(c(=O)n(-c3cccc(C)c3)c(=O)n1CC(=O)N1CCCC1)n2C | 0% | 5% | -12%
COC(=O)CNC(=O)Nc1cc(C(=O)NCc2ccc(C)cc2)ccc1N1CCCC1 | · | 11% | 1%
COC(=O)[C@@]12C[C@@H](CC(=O)NCC3CCCCC3)C(=O)N(Cc3ccc4c(c3)OCO4)C1=CCC(C)(C)C2 | · | ? | -1%
CN1CC[C@H](c2c(O)cc(O)c3c(=O)cc(-c4ccccc4Cl)oc23)[C@@H](O)C1 | -11% | · | ·
CCc1nn2cc(-c3ccccc3)nc2s1 | -15% | 5.6µM* | -5%
CCOC(=O)c1sc2nc(C)nc(NCc3ccc(F)cc3)c2c1C | 13% | 7.1µM* | -14%
CCCSc1nc(N2CCOCC2)c2c(c1C#N)CC(C)(C)SC2 | -10% | 10µM* | -5%
SMILES | GLP1R ag | GLP-1R inv ag | GLP1R cytotox
O=C(NCC1(c2ccccc2)CCCC1)c1ccc(Br)o1 | 4% | ? | -6%
CCCCCCC(=O)O[C@@H]1CC[C@H]2[C@@H]3CCc4cc(O)ccc4[C@H]3CC[C@]12C | 1% | · | ·
CC(C)(C)c1cc(CCC(=O)N2CCCC2)cc(C(C)(C)C)c1O | -1% | ? | 12%
CC(CCc1ccccc1)NC(=O)CSc1n[nH]c(-c2ccc(F)cc2)n1 (stereo not drawn) | · | ? | -17%
O=C(CSc1n[nH]c(-c2ccccn2)n1)Nc1ccccc1F | 7% | 11µM* | ?
Cn1c2ccccc2c(=O)c2cc(C#CC3(O)CCCCC3)ccc21 | -5% | 1µM* | -1%
COc1ccccc1Cc1c(C2CCCCC2)nc2ccc(C)cn12 | -6% | ? | ?
O=C(c1ccc(F)c(S(=O)(=O)N2CCOCC2)c1)N1CCN(c2ncccn2)CC1 | 0% | 5% | -5%
Cc1c(C(=O)NCc2ccc(F)cc2)sc(=O)n1Cc1ccc(Cl)c(Cl)c1 | -1% | 10µM* | -15%
